Source: PubChem BioAssay (Tox21)
Several values for one entry are separate records, joined by “and”; a condition that tells them apart may be missing. Identical values can stand only once. Inconclusive results are not listed. Entries that show only a call come without a potency. Some compounds were tested as several samples or in several runs, with calls that do not always agree. Activity calls are given as the source filed them. Calls come from the whole dose curve; as a rule, active = well fitted cell-killing curve with a large enough effect in the repeat runs; inconclusive = weak or mixed curves, or effect the other way; inactive = no such curve, though single readings can be large or run the other way.

test: Caspase-3/7 induction in CHO-K1 cells by small molecules, qHTS cell viability counter screen (AID 1346979); conditions: CellTiter-Fluor fluorescence, 17 h; series mostly up to 92.4 µM; note: nearly all actives have a fitted effect of over 35% in size
Text: National Center for Advancing Translational Sciences [NCATS]
NIH Chemical Genomics Center [NCGC]
U.S. Environmental Protection Agency [EPA]
National Institutes of Environmental Health Sciences [NIEHS]
National Toxicology Program [NTP]
U.S. Food and Drug Administration [FDA]
Apoptosis is a process of programmed cell death and plays a central role in the development of multicellular organisms. It is a highly regulated process and induces cell death by activating caspases, which are the members of cysteine aspartic acid-specific protease (caspase) family. Caspases involved in apoptosis are classified by their mechanism of action as initiator caspases (caspase-2, -8, -9 and -10) and executioner caspases (caspase-3, -6, and -7). Inhibition of apoptosis results in number of cancers, autoimmune diseases, inflammatory diseases and viral infection. To identify small molecule compounds that induce apoptosis, a homogeneous, luminescent Caspase-Glo 3/7 assay was used. Wild type CHO-K1 cells were used to screen Tox21 libraries for identifying caspase-3/7 activity inducers. Also cytotoxicity of the compounds was tested in parallel by measuring the cell viability using CellTiter-Fluor assay system in the same wells.
Tox21 Assay Protocol Summary:
CHO-K1 cells were dispensed at 1,500 per well in 5uL of culture medium into white solid bottom 1536-well plates (Corning Life Sciences, Corning, NY) using a Multidrop Combi (Thermo Scientific, Waltham, MA) dispenser. The assay plates were incubated at 37 C and 5% CO2 for 5hr, and then 23nL of compounds dissolved in DMSO and positive control were transferred using a Pintool station (Wako, San Diego, CA). The assay plates were incubated at 37C and 5% CO2 for 17hr. For cytotoxicity read, after 16hr incubation at 37C, 1uL CellTiter-Fluor reagent (Promega Corporation, Madison, WI) was added to each well of the assay plates using Flying Reagent Dispenser (FRD, Aurora Discovery, San Diego, CA). After 1hr incubation at 37C and 5% CO2, the fluorescence signal was quantified using a ViewLux plate reader (PerkinElmer, Shelton, CT).
Potency is the fitted concentration of half-maximal effect.

Row | Compound | Potency
1 | Nc1nc(N)nc(-c2ccccc2)n1 | inactive
2 | O=S(=O)(O)c1ccc(N=Nc2c(O)ccc3cc(S(=O)(=O)O)ccc23)cc1 | 54.7 µM (active) and 27.3 µM (active)
3 | C=CC(=O)OCCC(=O)O | inactive
4 | C=CC(C)CCCC(C)(C)O (stereo not given) | inactive
5 | COCCOC(=O)c1ccccc1C(=O)OCCOC | inactive
6 | COC(=O)CCCC(=O)OC | 54 µM (active) and inactive
7 | CNC(=S)N(C)C | inactive
8 | CC(=O)c1ccc(O)cc1 | inactive
9 | OCc1cccc(Oc2ccccc2)c1 | inactive
10 | C=C(C)C(=O)OCC(C)C | 12.4 µM (active) and inactive
11 | CCCCC(C=O)CC (stereo not given) | inactive
12 | NCCNCCN | inactive
13 | CCCCCCCCCCCCCCCCO | inactive
14 | Cc1ccc2ncccc2c1 | inactive
15 | CCCCCCC=O | inactive
16 | CCCCCCCC=O | inactive
17 | CCNc1cccc(C)c1 | inactive
18 | CCCCCC(=O)O | inactive
19 | O=S(=O)(O)c1ccccc1 | inactive
20 | O=C(O)/C=C/C(=O)O | inactive

Row | Compound | Potency
21 | CC(C)OP(=O)(CP(=O)(OC(C)C)OC(C)C)OC(C)C | inactive
22 | C=C(C)[C@H]1CC=C(C)C(=O)C1 | inactive
23 | C=Cc1ccc(C)cc1 | inactive
24 | CC(C)CC(C)O (stereo not given) | inactive
25 | C[C@]12CC[C@@H]3c4ccc(O)cc4CC[C@H]3[C@@H]1C[C@@H](O)[C@@H]2O | inactive
26 | CC(C)CCCCCCCOC(=O)CCCCC(=O)OCCCCCCCC(C)C | inactive
27 | CCO[Si](CCC#N)(OCC)OCC | inactive
28 | CC(C)=CCl | inactive
29 | CCCCCCCCCCO | inactive
30 | c1ccc2c(c1)Cc1ccccc1-2 | inactive
31 | C=CCc1ccc(OC)c(OC)c1 | inactive
32 | CC1(C)NC(=O)NC1=O | inactive
33 | CC(C)(C)c1cc(Cc2cc(C(C)(C)C)c(O)c(C(C)(C)C)c2)cc(C(C)(C)C)c1O | inactive
34 | O=C(O)c1ccccc1C(=O)O | inactive
35 | COCCCN | inactive
36 | CN/C(=C\[N+](=O)[O-])NCCSCc1csc(CN(C)C)n1 | inactive
37 | COc1cc(OC)c(C(=O)CCCN2CCCC2)c(OC)c1 | inactive
38 | CCNc1ccccc1 | inactive
39 | CNC(=O)Oc1ccc2c(c1)[C@]1(C)CCN(C)[C@@H]1N2C | inactive
40 | N#Cc1ccccc1 | inactive
